According to ChEMBL document CHEMBL3988442, “University of Dundee, Small-Polar-MMV Screening Library” (2021):
Among all 69,000 compounds or so, about 420 (0.61%) showed an effect of 50% or more. Many of the other results were omitted from the sample, so strong results are more common in it than they were.

The compounds below were run against T1, Histidine--tRNA ligase (Leishmania infantum) (UniProt A4I591) (assay: Leishmania infantum Histidine tRNA synthetase (LdHisRS)). Conditions: 30 µM.
T1 sequence (whole entry): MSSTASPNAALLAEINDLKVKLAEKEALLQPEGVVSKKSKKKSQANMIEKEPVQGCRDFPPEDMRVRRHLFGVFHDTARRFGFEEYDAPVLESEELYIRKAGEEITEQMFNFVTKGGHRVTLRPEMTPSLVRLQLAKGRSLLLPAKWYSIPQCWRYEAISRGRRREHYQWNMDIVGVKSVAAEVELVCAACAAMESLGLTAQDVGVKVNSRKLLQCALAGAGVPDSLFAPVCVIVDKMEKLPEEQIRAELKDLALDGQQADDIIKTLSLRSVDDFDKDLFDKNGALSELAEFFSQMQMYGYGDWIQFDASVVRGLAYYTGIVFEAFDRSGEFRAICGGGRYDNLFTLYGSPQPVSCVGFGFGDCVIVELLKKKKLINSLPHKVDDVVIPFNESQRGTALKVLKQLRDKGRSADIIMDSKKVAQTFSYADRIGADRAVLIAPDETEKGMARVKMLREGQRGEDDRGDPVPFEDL
Assay type: functional
Set-up: scale not given: in the data most compounds retested in dose-response had high values
`Cc1nn(-c2ccccc2)c2c1C(c1ccc(C(=O)O)cc1)CC(=O)N2` (centres undefined) showed a Percent Effect of 18.4%. Work on `CN(Cc1ccco1)[C@@H]1CN(Cc2cccs2)C[C@@H]2CCCO[C@@H]21` yielded a Percent Effect of 5.46%. With `CC(=O)c1c(C)nn(CC(=O)Nc2ccc(F)cc2)c1C` the Percent Effect was 15.7%. `COc1ccc(CN2C[C@@H]3COC[C@]3(CN(C)C)C2)cc1` was tested, and the Percent Effect was 17.6%. For `COCC1c2c(cnn2C)CCN1C(=O)c1cscn1` (centres undefined), the Percent Effect was 11.7%. `CN(C)CCN1C(=O)C[C@@H]2[C@@H]1CCN2S(=O)(=O)c1ccccc1` gave a Percent Effect of 13.6%. For `Cc1ccc(N(C)C2CCN(C(=O)CCc3ccco3)CC2)nn1`, the Percent Effect was 58.5%. `Cn1cc(C(=O)N2CC[C@@H]3[C@@H]2CCN3c2ncc(F)cn2)cn1` was tested, and the Percent Effect was 14.3%. With `CCOCC(O)CNc1cncc(Br)c1` (centres undefined) the Percent Effect was 46.6%. Work on `Cn1ccc(NC(=O)Cc2cccc(F)c2)n1` yielded a Percent Effect of 15.4%. `COc1ccc(Oc2cc(CN)ccn2)cc1` showed a Percent Effect of 32.5%. With `CN(CCCN1CCCCCC1)C(=O)c1ccccc1NCC(=O)O` the Percent Effect was 50.6%. `CCCn1nc2c(cc1=O)CN(CCS(C)(=O)=O)CC2` gave a Percent Effect of 40.5%. Work on `CS(=O)(=O)N1CCO[C@@H]2CN(C(=O)N3CCOCC3)CC[C@@H]2C1` yielded a Percent Effect of 4.5%. With `Cc1[nH]/c(=N\C(=O)c2csc(NCC(C)C)n2)sc1C` the Percent Effect was 20.9%. `CC(C)c1ccc(C(CN)N2CCc3sccc3C2)cc1` (centres undefined) showed a Percent Effect of 17.8%. `CCNC(=O)CN1CCN(c2cc(C)nc(-c3ccncc3)n2)CC1` was tested, and the Percent Effect was 30.1%. `COc1cccc(-c2n[nH]c3c2CN(C(=O)c2cccc(=O)[nH]2)CC3)c1` gave a Percent Effect of 65.6%. `Cn1cccc(NC(=O)COc2ccc(Br)cc2)c1=O` gave a Percent Effect of 26.1%. `COc1cccn(CC(=O)N2CCCC3(CCCO3)CC2)c1=O` (centres undefined) gave a Percent Effect of 101%. For `Cc1nc2ccc(C(=O)N3CCn4c(C)nnc4C3)cc2nc1C`, the Percent Effect was 21%. For `Cc1ccc(N2CCc3sc(C(=O)N4CCOCC4)cc32)nn1`, the Percent Effect was 50%. `CC(=O)Nc1ccc2nc(-c3nccn3CC(C)(C)CO)ccc2c1` gave a Percent Effect of 10.6%. Compound `CC(=O)N1C[C@@H]2CN(S(=O)(=O)C3CC3)CCO[C@@H]2C1` has a Percent Effect of 10%. For `O=C1[C@@H]2CCN(Cc3ccoc3)C[C@@H]2OCCN1c1ccccc1`, the Percent Effect was 9.49%. `CNc1[nH]nc(N)c1C(=O)Nc1ccccc1` gave a Percent Effect of -15%. Work on `O=C(Cc1csc(-c2ccco2)n1)N1CCN(c2cnccn2)CC1` yielded a Percent Effect of 56.8%. For `Cc1cc2n(n1)CCN(c1nc(N(C)C)nc3c1CCNC3)C2`, the Percent Effect was 36.7%. For `O=C([C@@H]1CC[C@@H]2[C@@H](CCN2CCOCc2ccccc2)O1)N1CCCC1`, the Percent Effect was 16%. With `CN(C)S(=O)(=O)N1CC[C@]2(O)CCN(CCCc3cccnc3)C[C@@H]2C1` the Percent Effect was 18.4%. In the case of `CCN(CC)[C@H]1COC[C@@H]2CN(Cc3cnn(C)c3)C[C@@H]21`, the Percent Effect is reported as 15.8%. Compound `CC(=O)N1CCO[C@@H]2CN(Cc3ccccc3Cl)C[C@@H]2C1` has a Percent Effect of 11.7%. With `NC(=O)C1CCCN(Cc2c(-c3ccco3)[nH]c3ncccc23)C1` (centres undefined) the Percent Effect was 55.6%. Compound `CC(Cn1cccn1)NC(=O)C1=Cc2ccccc2OC1` (centres undefined) has a Percent Effect of 16%. With `Cn1cc(C(=O)N2CC[C@@H]3[C@@H]2CCN3Cc2cccc(C#N)c2)cn1` the Percent Effect was 3%. With `CN(C(=O)c1ccccc1NCC(=O)O)C(C1CC1)C1CC1` the Percent Effect was -4.2%. `CC(C)[C@H](NS(C)(=O)=O)C(=O)NCc1cc(-c2ccco2)nn1C` was tested, and the Percent Effect was 8.57%. `CN(C)C[C@H]1OC[C@@H]2CCN(C(=O)c3cccn3C)C[C@@H]21` showed a Percent Effect of 9.43%. For `Cc1ccc(CNC(C)(C)c2noc(C(C)(C)C)n2)o1`, the Percent Effect was 27.1%. `Cn1nc2c(cc1=O)CN(Cc1nnc(-c3ccco3)o1)CC2` was tested, and the Percent Effect was 76.6%. `Cc1ccc(-c2nc(CN3CCc4cnc(C)nc4C3)no2)cc1` was tested, and the Percent Effect was 21.4%. Work on `COCc1nc(CNc2cccc(-c3csc(C)n3)c2)cs1` yielded a Percent Effect of -6.67%. `CCCC(O)CNc1cncc(Br)c1` (centres undefined) was tested, and the Percent Effect was 95.9%. Compound `Cc1ccc(C)c(OC(C)C(=O)NCc2cccnc2)c1` (centres undefined) has a Percent Effect of 0%. Work on `Cc1cccc(N(CCC(N)=O)C(=O)c2cnccn2)c1` yielded a Percent Effect of 5%. Compound `Cn1ccnc1CC1CCCN(C(=O)Nc2cccn(C)c2=O)C1` (centres undefined) has a Percent Effect of 17.3%. Work on `CC(C)(C)NC[C@@H]1CCC[C@@H]2CN(Cc3csnn3)C[C@@H]21` yielded a Percent Effect of 17.1%. With `C[C@@H]1C[C@H]2CN(C(=O)c3ccncn3)C[C@H]2O1` the Percent Effect was -2.56%. `Cc1noc(C)c1CN1C[C@@H]2CC[C@H](C1)N(Cc1cc(F)cc(F)c1)C2` was tested, and the Percent Effect was 24.7%. `CC(C)(C)n1ncc2c1NC(=O)CC2c1ccc(C(=O)O)cc1` (centres undefined) was tested, and the Percent Effect was 26%. `CC(C)CCC(=O)Nc1ccc2oc(=O)n(CCN(C)C)c2c1` gave a Percent Effect of 27.7%. `CC(C)n1nc2c(cc1=O)CN(CC1CCCCO1)CC2` (centres undefined) showed a Percent Effect of 35.6%. Work on `Cc1nc(-c2ccc(CC(=O)N3CCN(C(=O)C(C)C)CC3)cc2)cs1` yielded a Percent Effect of 63.6%. `O=C(Cc1ccsc1)N1C[C@H]2CCC[C@@]2(COCc2ccccn2)C1` gave a Percent Effect of 7.92%.
